A short description of assay [1]: NCI Yeast Anticancer Drug Screen. Data for the rad50 strain (AID 155).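 Also: 0% = growth of vehicle-only cultures of the same strain.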 The settings on record: S. cerevisiae rad50 strain growth inhibition; at 50.0 µM; stronger effect = higher value. In a few lines: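 Vehicle-treated cultures provide the reference for the growth inhibition reported for compound-exposed, repair-deficient yeast.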
Assay [2] can be described thus: NCI Yeast Anticancer Drug Screen. Data for the mec2-1 strain (AID 157). The note with it: S. cerevisiae mec2-1 strain, at 50.0 µM, stronger effect = higher value. In a few lines: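 Vehicle-treated cultures served as reference for growth inhibition of compound-exposed mec2-1 yeast.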
The nature of assay [3]: NCI Yeast Anticancer Drug Screen. Data for the sgs1 mgt1 strain (AID 161).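 Also: 0% = growth of cultures given vehicle only.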 The settings on record: S. cerevisiae sgs1 mgt1 strain, at 50.0 µM, stronger effect = higher value. The method, boiled down:
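Read-out: growth inhibition vs vehicle controls. Cells: mutant yeast strain deficient in DNA damage repair.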

Assay [4] can be described thus: NCI Yeast Anticancer Drug Screen. Data for the cln2 rad14 strain (AID 165).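 Also: 0% = growth equal to vehicle treated cultures.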 The settings on record: S. cerevisiae cln2 rad14 strain, at 50.0 µM, stronger effect = higher value. The method, boiled down:
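Each compound was tested on cln2 rad14 yeast. Inhibition of growth was calculated against vehicle-exposed controls.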

Assay [5] in a line: NCI Yeast Anticancer Drug Screen. Data for the bub3 strain (AID 167). The note with it: S. cerevisiae bub3 mutant strain, at 50.0 µM, stronger effect = higher value. The method, boiled down: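 Mutant yeast screening strain plus compound; vehicle-treated cultures serve as the 0% inhibition reference.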
Assay [6] in a line: NCI Yeast Anticancer Drug Screen. Data for the mlh1 rad18 strain (AID 175). The note with it: S. cerevisiae mlh1 rad18 strain growth inhibition; at 50.0 µM; stronger effect = higher value. In a few lines:
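Vehicle-treated cultures served as the reference for growth inhibition in a yeast strain carrying DNA damage repair alterations exposed to each compound.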

The panel holds about 79,000 compounds, 15% with a hit somewhere; the sample as a whole holds those more often. A number with no mark means an inactive call. Activity calls are given as the source filed them. Rule as the data show it: active = growth inhibition above about 70%; inactive = the rest.

For `C/C=C1\CN2CCc3c([nH]c4ccccc34)C2CC1CC(=O)N(C)C` (stereo not given), the growth inhibition was 0.9% in assay [1]; -7.75% in assay [2]; -20.6% in assay [3]; -1% in assay [4]; 1.6% in assay [5]; -5.95% in assay [6].

As for `CC(=O)Nc1ccc(/C=C2\CCOC2=O)cc1[N+](=O)[O-]`, the growth inhibition in assay [1] is 6.8%; in assay [2], 8.2%; in assay [3], 7.15%; in assay [4], 57.5%; in assay [5] it was 8%; in assay [6], 3.6%.

As for `COc1ccccc1N=Nc1c(O)n(-c2ccccc2OC)c(=S)n(-c2ccc(I)cc2)c1=O`, the growth inhibition in assay [1] is 96% (active); in assay [2] it was 96.2% (active); in assay [3], 96% (active); in assay [4], 92.8% (active); in assay [5], 95.2% (active); in assay [6] it was 96.7% (active).

Consider `COC(=O)c1ccccc1NC(OC)c1cccc([N+](=O)[O-])c1` (stereo not given), for which the growth inhibition is 18.6% in assay [1]; 13.4% in assay [2]; 12.1% in assay [3]; 17.7% in assay [4]; 12.6% in assay [5]; 5.55% in assay [6].

In the case of `CC1(C)CCC2(CC1)CC[N+](C)(CCC[N+](C)(C)C)CC2`, the growth inhibition in assay [1] was -26.6%; in assay [2] it was -8.4%; in assay [3], -10.8%; in assay [4], -11.8%; in assay [5] it was 8.7%; in assay [6], -11.2%.

For `COCCN1CC(=O)N2Cc3ccccc3CN2C(=O)C1`, the growth inhibition in assay [1] was -4.6%; in assay [2], -13.8%; in assay [3] it was -6.15%; in assay [4], -9.5%; in assay [5] it was -3%; in assay [6], -6.65%.

Take `C=CC[N+](C)(CC=C)CC[N+](C)(CC=C)CC=C`: the growth inhibition in assay [1] was -15%; in assay [2], 1.35%; in assay [3], -14.9%; in assay [4], -43.5%; in assay [5], 1.6%; in assay [6] it was -18.4%.

Turning to `O=S(=O)(O)c1ccccc1O`, the growth inhibition in assay [1] was -0.1%; in assay [2], -3.35%; in assay [3], -2.75%; in assay [4], -44.4%; in assay [5], -19.9%; in assay [6], 1.95%.

As to `CC1=C(CCC(=O)O)c2cc3nc(cc4[nH]c(cc5[nH]c(cc1n2)c(C)c5C(C)O)c(C)c4C(C)O)C(C)=C3CCC(=O)O` (stereo not given), the growth inhibition is 12.4% in assay [1]; 5.2% in assay [2]; 7.7% in assay [3]; 29.8% in assay [4]; 21.6% in assay [5]; 1.65% in assay [6].

Turning to `CCCCCCCCCCCCS(=O)(=O)O` (tested in a mixture with another compound), the growth inhibition in assay [1] was -5.1%; in assay [2], -6%; in assay [3] it was -9.05%; in assay [4] it was -12.4%; in assay [5], -22.5%; in assay [6], -12.8%.

For the compound `C1CSC[C@H]2COC[C@@H](CSCCS1)S2`, the growth inhibition in assay [1] is -0.5%; in assay [2], 4.25%; in assay [3], -2.55%; in assay [4], 18.9%; in assay [5], 9.05%; in assay [6] it was -7.9%.

On to `O=C(c1ccc(O)c(C(=O)O)c1)c1ccc(O)c(C(=O)O)c1`, for which the growth inhibition in assay [1] is 10.9%; in assay [2], -13.9%; in assay [3], -5.3%; in assay [4] it was -0.7%; in assay [5] it was -19.9%; in assay [6], -2.85%.

As to `CCc1c(C)c2cc(N)ccc2[nH]c1=O`, the growth inhibition in assay [1] is -8.05%; in assay [2], 24.1%; in assay [3], -3.7%; in assay [4], -23.7%; in assay [5], -9.9%; in assay [6], 6.45%.

Take `CCOC(=O)c1ccc(NC(=O)Nc2cc(Cl)ncn2)cc1`: the growth inhibition was 10.1% in assay [1]; -6.55% in assay [2]; 9.15% in assay [3]; -22.9% in assay [4]; 10.3% in assay [5]; -6.15% in assay [6].

For `CCC[C@@H]1C[C@@H](OC(=S)SC)C[C@H]2CCC(=O)N12`, the growth inhibition is -3.1% in assay [1]; -9.6% in assay [2]; -7.85% in assay [3]; -4.9% in assay [4]; 44.9% in assay [5]; -16.6% in assay [6].

Consider `CN(/C=C1\CCCCC1=O)c1ccccc1`, for which the growth inhibition was -4.35% in assay [1]; -17.2% in assay [2]; -35.4% in assay [3]; -14.4% in assay [4]; -22.2% in assay [5]; -7% in assay [6].

Take `NC(=O)CO`: the growth inhibition is 22.2% in assay [1]; -15.9% in assay [2]; 17.6% in assay [3]; 5.35% in assay [4]; 5.7% in assay [5]; 19.5% in assay [6].

Regarding `Cc1nnc(N/N=C/c2ccccc2)n1/N=C\c1ccccc1`, the growth inhibition is 8.05% in assay [1]; 17.1% in assay [2]; -5.8% in assay [3]; 10.2% in assay [4]; 4.85% in assay [5]; -25.4% in assay [6].

Take `O=C(OC1CCCC1OC(=O)c1ccccc1)c1ccccc1` (stereo not given): the growth inhibition is -11.5% in assay [1]; 9.6% in assay [2]; 1.6% in assay [3]; -5.3% in assay [4]; 12.2% in assay [5]; 22.4% in assay [6].

Take `Cn1c(=O)c2c(ncn2CC(=O)O)n(C)c1=O`: the growth inhibition is -3.9% in assay [1]; -28.1% in assay [2]; -8.5% in assay [3]; 6.7% in assay [4]; -13.8% in assay [5]; 19.9% in assay [6].

For `CN(C(=O)CCCO)c1cc([N+](=O)[O-])ccc1OCc1ccccc1`, the growth inhibition is 7.6% in assay [1]; 2.8% in assay [2]; -1.2% in assay [3]; -0.8% in assay [4]; 0.7% in assay [5]; -0.75% in assay [6].

On to `CCn1c(O)c(C=Nc2ccccc2)s/c1=N/Nc1nc(C)c(C(C)=O)s1`, for which the growth inhibition was 24.6% in assay [1]; 5.25% in assay [2]; 17.2% in assay [3]; 16.1% in assay [4]; 42.9% in assay [5]; 21.2% in assay [6].

As for `NC1=NN(O)C2=CC(Br)C=CC2=N1` (stereo not given), the growth inhibition is 10.3% in assay [1]; -7.4% in assay [2]; 11.6% in assay [3]; 7.55% in assay [4]; 43.1% in assay [5]; 22.4% in assay [6].

Consider `COc1cccc(CSCC(=O)O)c1`, for which the growth inhibition in assay [1] was -9.3%; in assay [2], -26.5%; in assay [3], -44.2%; in assay [4] it was 7.25%; in assay [5], -17.6%; in assay [6], -1.6%.

On to `CCC(=O)c1cccc(-c2ccccc2)c1C`, for which the growth inhibition was 7% in assay [1]; -13.5% in assay [2]; -2.5% in assay [3]; 4.25% in assay [4]; 11.7% in assay [5]; 11.5% in assay [6].

Regarding `CC(O)CNC(C)(C)CN` (stereo not given), the growth inhibition in assay [1] was -7.45%; in assay [2], -15.5%; in assay [3], -10.4%; in assay [4], 4.4%; in assay [5] it was -18.8%; in assay [6], -4%.

For the compound `Cc1cc2nc3c(C(OC4OC(CO)C(O)C(O)C4O)C(O)CO)nn(-c4ccccc4)c3nc2cc1C` (stereo not given), the growth inhibition in assay [1] was -23%; in assay [2], -13.8%; in assay [3] it was -35.1%; in assay [4], 0.25%; in assay [5] it was -26.9%; in assay [6], 0.75%.

`O=C1C(=O)N(CN2CCCCC2)c2ccccc21`: the growth inhibition was 10.4% in assay [1]; -40.9% in assay [2]; 26.4% in assay [3]; 10.9% in assay [4]; 22.4% in assay [5]; 17.9% in assay [6].

In the case of `Cc1cc(C)c[n+](-c2nc3c([O-])n(C)c(=O)n(C)c-3n2)c1`, the growth inhibition in assay [1] was -5.35%; in assay [2] it was 3.15%; in assay [3], -17.8%; in assay [4], -5.45%; in assay [5], -8.25%; in assay [6], -4.15%.

On to `N#CC1=C(N)NC(=O)C(C(N)=O)C1c1ccccc1Cl` (stereo not given), for which the growth inhibition is -16.6% in assay [1]; -13.4% in assay [2]; -12.1% in assay [3]; -11.3% in assay [4]; -11.4% in assay [5]; -12.8% in assay [6].

With `ClC1=CC(Cl)=C2N=C(N3CCCC3)N=C3N=C(C(Cl)(Cl)Cl)N=C1N32`, the growth inhibition in assay [1] was -2.8%; in assay [2], 22.6%; in assay [3] it was 3.6%; in assay [4], -13.4%; in assay [5] it was 3.2%; in assay [6] it was -20.4%.

On to `N#CC(=Nc1ccc2ccccc2c1)C1=C(O)c2ccccc2C1=O`, for which the growth inhibition in assay [1] is 15.8%; in assay [2], -3.2%; in assay [3], 0.2%; in assay [4] it was -30.4%; in assay [5], 10.2%; in assay [6] it was 11.8%.

Turning to `CC(=O)NCCC1CN(C(=O)/C=C/I)c2ccccc21` (stereo not given), the growth inhibition in assay [1] was -8.4%; in assay [2] it was 30.4%; in assay [3], 4.55%; in assay [4] it was 37.7%; in assay [5], 24.6%; in assay [6], -17.4%.

For `CC(C)(C)CC(C)(C)c1ccc(OCCOc2ccccc2NS(=O)(=O)c2ccc(N)cc2)cc1`, the growth inhibition was 47.5% in assay [1]; -0.35% in assay [2]; 33.6% in assay [3]; 1.1% in assay [4]; 10.1% in assay [5]; 23.6% in assay [6].

`CC(=O)OC1=CC(=O)N(C(=O)c2ccccc2)C1`: the growth inhibition in assay [1] is -2.8%; in assay [2] it was -5.95%; in assay [3] it was -18.6%; in assay [4], -12.2%; in assay [5], 3.2%; in assay [6], -6.55%.

As to `COc1ccc2[nH]c(=O)ccc2c1`, the growth inhibition in assay [1] was 1.6%; in assay [2], 0.35%; in assay [3], -2.3%; in assay [4], -0.5%; in assay [5], 12.7%; in assay [6] it was -2.95%.

Consider `CC(=O)NC(C=O)C(O)C(O)C(O)C(=O)O` (stereo not given) (tested in a mixture with another compound), for which the growth inhibition in assay [1] is -25.4%; in assay [2] it was -31.2%; in assay [3], -22.2%; in assay [4], 1.8%; in assay [5], -22.9%; in assay [6], -4.9%.

On to `CC1(C)CC(=O)c2c([nH]c(=S)c(C#N)c2-c2ccc(Br)cc2)C1`, for which the growth inhibition in assay [1] was -37.3%; in assay [2], -13.1%; in assay [3], -27.4%; in assay [4] it was -11.8%; in assay [5], -8.7%; in assay [6], -42.1%.

As for `O=C(/C=C/C=C/c1ccccc1)CCc1ccccc1`, the growth inhibition in assay [1] is 6.75%; in assay [2], 17.2%; in assay [3], 24.2%; in assay [4], 30.6%; in assay [5], 16.2%; in assay [6], -29.4%.

`Cc1cccc(Cl)c1NC(=O)COc1ccc(Cl)cc1`: the growth inhibition was 5.75% in assay [1]; 5.75% in assay [2]; 38.2% in assay [3]; 1.65% in assay [4]; 30.9% in assay [5]; 26.2% in assay [6].

For the origin of these results see PubChem BioAssay (NCI).
